Results filed as inconclusive are left out. A call without a number means that no potency is given here. Unmarked numbers belong to inactive results. Calls of active or inactive are those of the source. Calls come from the whole dose curve; as a rule, active = well fitted curve in the direction sought with a large enough effect; inconclusive = small, poorly fitted or top-dose-only effect, or another doubt; inactive = no such curve, though single readings can be large; an effect the other way counts as inactive or inconclusive. Square brackets hold non-standard residues; d marks the D form. Peptide text beside a SMILES is read from it.
Columns and labels:
[1] = molecular target: Cellular tumor antigen p53 (Homo sapiens) (UniProt P04637); assay: Primary qHTS for small molecule compounds that upregulate eGFP-tagged delta133p53alpha (in N-terminal) cells. (AID 2060322); conditions: NCI-H358 eGFP-delta133p53alpha fluorescence, 24 h; activation: hits give high values; note: nearly all actives have a fitted effect of over 75% in size; note: potency is the fitted concentration of half-maximal effect; for activation: series mostly up to about 56 µM
Cellular tumor antigen p53 (Homo sapiens), sequence (P04637 whole entry, looked up): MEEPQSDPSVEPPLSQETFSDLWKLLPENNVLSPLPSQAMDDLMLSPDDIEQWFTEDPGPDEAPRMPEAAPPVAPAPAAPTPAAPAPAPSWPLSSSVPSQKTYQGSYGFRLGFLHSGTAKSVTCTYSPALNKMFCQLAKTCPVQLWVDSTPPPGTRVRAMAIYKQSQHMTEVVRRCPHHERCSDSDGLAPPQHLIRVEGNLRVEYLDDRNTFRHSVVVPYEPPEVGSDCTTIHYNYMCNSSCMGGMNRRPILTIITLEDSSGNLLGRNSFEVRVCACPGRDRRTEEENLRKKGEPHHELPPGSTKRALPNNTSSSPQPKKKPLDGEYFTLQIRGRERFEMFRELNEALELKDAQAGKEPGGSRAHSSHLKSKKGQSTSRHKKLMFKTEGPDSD
Procedure, shortened: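 NCI-H358 cells pre-induced 24 h with 10 ng/ml doxycycline to express N-terminal eGFP-delta133p53alpha, then dosed 24 h at 37C without doxycycline; fixed, Hoechst-stained, GFP intensity by laser scanning cytometry, normalized to DMSO (0%) and 57.5 uM 5-azacytidine (100%).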

[2] = molecular target: Aldehyde dehydrogenase, mitochondrial (Homo sapiens) (UniProt P05091); assay: qHTS for Inhibitors of the Aldehyde Dehydrogenase Family (ALDH2) Primary screen (AID 2061308); note: nearly all actives have a fitted effect of over 55% in size
[3] = molecular target: Retinaldehyde dehydrogenase 3 (Homo sapiens) (UniProt P47895); assay: qHTS for Inhibitors of the Aldehyde Dehydrogenase Family (ALDH1A3) Primary screen (AID 2061315)

SMILES	activation [1]	Potency [2]	Potency [3]	Potency [1]	activity change, negative = inhibition [2]	activity change, negative = inhibition [3]
C/C(=C\CCC(C(=O)O)C1CCC2(C)C3=C(CCC12C)C1(C)CCC(=O)C(C)(C)C1CC3)C(=O)O (stereo unspecified)	1.53%	inactive	inactive			
CCC(C)C(=O)O[C@@H]1[C@@H](O)[C@@H](O[C@H]2O[C@H](CO)[C@@H](O)[C@H](O)[C@H]2O)O[C@H](CO)[C@H]1O (stereo partly specified)	-2.29%	inactive	inactive			
O=C(/C=C/c1ccc(O)cc1)OC[C@H]1O[C@@H](O/C(=C\c2ccccc2)C(=O)O)[C@H](O)[C@@H](O)[C@@H]1O	-2.29%	inactive	inactive			
C=C(C)C(=O)OC1CC2(C)OC(=CC2=O)C(=C)CC2OC(=O)C(=C)C12 (stereo unspecified)		inactive	inactive	4.67 µM (active)		
C/C(=C\CCC(C)CCO)C(=O)O[C@@H]1[C@@H](O)[C@H](OC2OC=C(C(=O)O)C3CCC(C)(O)C23)O[C@H](CO)[C@H]1O (stereo partly specified)	13.4%	inactive	inactive			
C=CC1(C)C=C2CCC3C(C)(C)C(O[C@@H]4O[C@@H](CO)[C@H](O)[C@H]4O)CCC3(C)C2CC1O[C@@H]1O[C@H](C)[C@H](O)[C@H](O)[C@H]1O (stereo partly specified)	0.763%	inactive	inactive			
C[C@H](CN1CCCC1)C(=O)c1ccc(C(F)(F)F)cc1	21%	inactive	inactive			
C[C@@H]1O[C@@H](O[C@H]2[C@H](O[C@H]3[C@H](O[C@H]4CC[C@@]5(CO)C(CC[C@]6(C)C5CC=C5C7CC(C)(C)C[C@@H](O)[C@]7(C)CC[C@]56C)C4(C)C)O[C@H](C(=O)O)[C@@H](O)[C@@H]3O)OC[C@@H](O)[C@@H]2O)[C@H](O)[C@H](O)[C@H]1O (stereo partly specified)	-15.3%	inactive	inactive			
CN(C)CCn1cc(S(=O)(=O)c2cccc(F)c2)c2cccnc21	-7.16%	inactive	inactive			
CN(C)C(=O)CNC(=O)Cc1ccccc1	5.02%	inactive	inactive			
CC1=C(COC2OC(CO)C(O)C(O)C2O)C(C(CO)C(=O)O)CC1 (stereo unspecified)	-6.87%	inactive	inactive			
C=C1C[C@]23C[C@H]1CC[C@H]2[C@]1(C)CC[C@H](O)[C@@](C)(C(=O)O)[C@H]1[C@@H]3C(=O)O	-6.11%	inactive	inactive			
CC(NC(=O)C(O)C(C)C)C(=O)NC1C(=O)N(C)CCc2ccccc21 (stereo unspecified)	2.39%	inactive	inactive			
C[C@]12CCC(=O)C=C1[C@@H](O)C[C@@H]1[C@@H]2[C@@H](O)C[C@@]2(C)[C@H]1CC[C@]2(O)C(=O)CO	16.3%	inactive	inactive			
C[C@@H]1CC[C@@]23CC[C@]4(C)[C@@](C=CC5[C@@]6(C)CC[C@H](O)C(C)(C)C6CC[C@]54C)(OC2=O)C3[C@H]1C (stereo partly specified)	12.2%	inactive	inactive			
C=C(COC(=O)C(O)C(O)CN)C12OC1C1(C)C(=CC2=O)C(O)C(O)CC1C (stereo unspecified)	-7.63%	inactive	inactive			
CC1(C)CCCC2(C)C(CO)C3CCC2C31 (stereo unspecified)	24.1%	inactive	inactive			
CC(/C=C/[C@]1(O)[C@@]2(C)CO[C@@]1(C)C[C@@H](O)C2)=C\C(=O)O[C@@H]1O[C@H](CO)[C@@H](O)[C@H](O)[C@H]1O	-16.8%	inactive	inactive			
C=C1C2CCC3CC2(CC(O)C2(O)C1CC(OC1OC(CO)C(O)C(O)C1O)C2(C)C)CC3(C)O (stereo unspecified)	19.6%	inactive	inactive			
C[C@H]1CC[C@@]2(OC1)O[C@H]1CC3C4CC[C@H]5C[C@@H](O[C@@H]6O[C@H](CO)[C@H](O[C@@H]7O[C@H](CO)[C@@H](O)[C@H](O[C@@H]8OC[C@@H](O)[C@H](O)[C@H]8O)[C@H]7O[C@@H]7O[C@H](CO)[C@@H](O)[C@H](O)[C@H]7O)[C@H](O)[C@H]6O)[C@H](O)C[C@]5(C)C4=CC(=O)[C@]3(C)[C@H]1[C@@H]2C (stereo partly specified)	6.11%	inactive	inactive			
C=C1C(=O)OC2/C=C(\C)CC3C=C(CC/C=C(\C)CCC12)C(=O)O3 (stereo unspecified)		inactive	inactive	6.59 µM (active)		
OC[C@H]1O[C@@H](OCCc2ccccc2)[C@H](O)[C@@H](O)[C@@H]1O	-2.29%	inactive	inactive			
C/C=C(\C)C(=O)OC[C@H]1O[C@@H](O[C@H]2[C@@H](O[C@H]3O[C@H](COC(=O)/C(C)=C/C)[C@@H](O)[C@H](O)[C@H]3O[C@@H]3O[C@H](CO)[C@@H](O)[C@H](OC(=O)/C(C)=C/C)[C@H]3O)O[C@H](COC(=O)/C(C)=C/C)[C@@H](O)[C@@H]2O)[C@H](O)[C@@H](O)[C@@H]1O	-25.2%	inactive	inactive			
CC1(C)CC2C3=CCC4C5(C)CCC(OC6OC(C(=O)O)C(O)C(O)C6OC6OC(CO)C(O)C(O)C6OC6OC(CO)C(O)C(O)C6O)C(C)(CO)C5CCC4(C)C3(C)CCC2(C)C(OC2OCC(O)C(OC3OC(CO)C(O)C(O)C3O)C2O)C1O (stereo unspecified)	-18.3%				5.84% [at 11.2 µM]	-21.1% [at 11.2 µM]

SMILES	activation [1]	Potency [2]	Potency [3]	Potency [1]	activity change, negative = inhibition [2]	activity change, negative = inhibition [3]
C/C=C/C=C/C(=O)O[C@@H]1C=C2COC(=O)[C@]2(O)[C@@]2(C)CCCC(C)(C)[C@H]12	-3.82%	inactive	inactive			
COc1cc([C@H]2OC[C@@H]3[C@@H](c4ccc(O[C@@H]5O[C@H](CO)[C@@H](O)[C@H](O)[C@H]5O)c(OC)c4)OC[C@]23O)ccc1O	3.57%	inactive	inactive			
Cn1ncnc1[C@@H]1c2n[nH]c(=O)c3cc(F)cc(c23)N[C@H]1c1ccc(F)cc1	-7.14%	inactive	inactive			
CC1(C)CC[C@]2(C(=O)O[C@@H]3O[C@H](CO)[C@@H](O)[C@H](O)[C@H]3O)CC[C@]3(C)C(=CCC4[C@@]5(C)C[C@@H](O)[C@H](O)C(C)(C)C5CC[C@]43C)C2[C@@H]1O (stereo partly specified)	-8.04%	inactive	inactive			
O=C(c1ccccc1)c1c(O)cc(O)cc1O[C@@H]1O[C@H](CO)[C@@H](O)[C@H](O)[C@H]1O	-13%	inactive	inactive			
O=C(c1ccc(Cl)cc1)N1CCN(c2ccnc3cc(Cl)ccc23)CC1	-3%	inactive	inactive			
CC1=CC(=O)CC2C1(O)CCC(C)C21CC(c2ccoc2)OC1=O (stereo unspecified)	6.87%	inactive	inactive			
COc1cc2c(cc1OC)CC(=O)N(CCCNC[C@H]1Cc3cc(OC)c(OC)cc31)CC2	-11.7%	inactive	inactive			
CC1=C2C3OC(=O)C(C)C3(O)CCC2(C)CCC1O (stereo unspecified)	-10.7%	inactive	inactive			
O=C(/C=C/c1ccc(O)cc1)OC[C@]12O[C@H]1[C@@H](O)[C@@H]1C=CO[C@@H](O[C@@H]3O[C@H](CO)[C@@H](O)[C@H](O)[C@H]3O)[C@@H]12	18.3%	inactive	inactive			
CC(C)c1ccc2c(c1)C(O)CC1C(C)(C(=O)O)CCCC21C (stereo unspecified)	-6.11%	inactive	inactive			
CC(C)(C)NCCCNC(=O)c1cccc(Br)c1	-8.59%	inactive	inactive			
CC(=O)Nc1ccc(S(=O)(=O)Nc2cc(C)on2)cc1	11.9%	inactive	inactive			
C=C1CCC2C(C)(C)CC(=O)CC2(C)C1CCC(C)CCOC(C)=O (stereo unspecified)	-5.34%	inactive	inactive			
C=CC(C)(CC/C=C(\C)C(=O)OC[C@H]1O[C@@H](OC(C)(C=C)CC/C=C(\C)C(=O)O[C@H]2[C@H](O)[C@@H](O)[C@H](OC(C)(C=C)CC/C=C(\C)C(=O)O)O[C@@H]2CO)[C@H](O)[C@@H](O)[C@@H]1O)O[C@@H]1O[C@H](CO)[C@@H](O)[C@H](O)[C@H]1O (stereo partly specified)	-9.16%	inactive	inactive			
C[C@@H]1C(=O)O[C@H]2C[C@]34[C@H]5C[C@@H](C(C)(C)C)[C@]36[C@@H](OC(=O)[C@H]6O)O[C@]4(C(=O)O5)[C@]21O	-22.1%	inactive	inactive			
C[C@@H]1O[C@@H](O[C@H]2[C@H](OC(=O)[C@]34CCC(C)(C)C[C@H]3C3=CCC5[C@@]6(C)C[C@H](O)[C@H](O[C@@H]7O[C@H](CO)[C@@H](O)[C@H](O)[C@H]7O)[C@@](C)(CO)C6[C@H](O)C[C@@]5(C)[C@]3(C)CC4)OC[C@H](O)[C@@H]2O)[C@H](O)[C@H](O)[C@H]1O[C@@H]1OC[C@@H](O)[C@H](O[C@@H]2OC[C@](O)(CO)[C@H]2O)[C@H]1O (stereo partly specified)	5.36%				8.31% [at 11.2 µM]	7.08% [at 11.2 µM]
CC1=CC(=O)[C@H]2C(C)(C)CCC[C@]2(C)[C@@]1(O)CO	-29%	inactive	inactive			
CC(=O)N[C@H](Cc1ccc(O)cc1)C(=O)N[C@H](CCCN=C(N)N)C(=O)N[C@H](Cc1ccccc1)C(N)=O (Ac-[dY]-[dR]-[dF]-NH2)	-15.7%	inactive	inactive			
CC(=O)c1cc(C(=O)N[C@@H](C)Cn2ccc(-c3ccc(C#N)c(Cl)c3)n2)[nH]n1	18.3%	inactive	inactive			
NCCCNc1ccc(Nc2nccc(Nc3cc(C4CC4)[nH]n3)n2)cc1		inactive	inactive	1.51 µM (active)		
O=c1c2ccccc2nc2n1CCC2O (stereo unspecified)	-3.82%	inactive	inactive			
C=C(C)C(=O)O[C@H]1[C@H]2C(=C)C(=O)O[C@@H]2C[C@@H](C)/C=C\C(=O)[C@](C)(O)[C@@H]1OC(C)=O		inactive	inactive	4.65 µM (active)		
